In the library only some 2.7% were active in any assay of this set; here they are far more common.
SENP7 block: SENP7 protease inhibition | Q9BQF6 | recombinant SENP7, Z-RLRGG-aminoluciferin luminescence, 40 min | inhibition, % at 5 µM | 330,000 compounds, 1.5% hits | AID 434973;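 active means inhibition above about 50% at the single test dose, limit read from the data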;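 further: plate controls were DMSO with enzyme for no effect and no enzyme buffer wells for full effect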
SENP8 block-1: SENP8 (human) protease inhibition; inhibition, % at 20 µM; 360,000 compounds, 0.64% hits; AID 602440; Q96LD8; recombinant SENP8, Nedd8 substrate fluorescence; in the data active means inhibition mostly above about 40%, no sharp cut-off; inactive means mostly below about 27%
SENP8 block-2: blocks the human protease SENP8 | AID 2540 | inhibition, % at 10 µM | 330,000 compounds, 1.2% hits | purified SENP8, Z-RLRGG-aminoluciferin cleavage, luminescence; in the data active means inhibition above about 50%
SENP6 inh: inhibitors of human SENP6 protease. Recombinant SENP6 catalytic domain, aminoluciferin luminescence. Q9GZR1. 330,000 compounds, 1.8% hits. AID 2599. inhibition, % at 10 µM;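 active means inhibition above about 50% at the single tested dose, limit read from the data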;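 further: plate controls were DMSO wells with enzyme for no effect and DMSO wells lacking enzyme for full effect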
HSP90 refold inh: blocks HSP90-mediated luciferase refolding in reticulocyte lysate; 290,000 compounds, 0.91% hits; Rabbit reticulocyte lysate, luciferase refolding luminescence, 3 h; inhibition, % at 5.6 µM;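 active means inhibition above the screen-wide mean plus 3 SD, computed separately per campaign, cut at about 16% in these data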;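 further: 0% = DMSO wells and 100% = 60 µM geldanamycin wells; inhibitors lower the luminescence because luciferase stays unfolded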
HSP90 confirm: HSP90 inhibition, confirmation assay | inhibition, % at 5.9 µM | rabbit reticulocyte lysate, luciferase refolding luminescence, 3 h | 2,300 compounds, 64% hits | shares compounds with HSP90 refold inh; in the data active means inhibition above about 18%;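 further: 0% = vehicle wells and 100% = reference inhibitor wells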
luciferase ctr: firefly luciferase inhibition, HSP90 counter-screen. shares compounds with HSP90 refold inh. purified native firefly luciferase, luminescence. inhibition, % at 5.9 µM. 2,300 compounds, 48% hits. AID 1847;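 active means inhibition above the mean inhibition of all tested sample wells plus 3 SD, cut at about 10% in these data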;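 further: 0% = DMSO with luciferase and 100% = wells lacking luciferase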
Target sequence (P08659 whole entry, looked up): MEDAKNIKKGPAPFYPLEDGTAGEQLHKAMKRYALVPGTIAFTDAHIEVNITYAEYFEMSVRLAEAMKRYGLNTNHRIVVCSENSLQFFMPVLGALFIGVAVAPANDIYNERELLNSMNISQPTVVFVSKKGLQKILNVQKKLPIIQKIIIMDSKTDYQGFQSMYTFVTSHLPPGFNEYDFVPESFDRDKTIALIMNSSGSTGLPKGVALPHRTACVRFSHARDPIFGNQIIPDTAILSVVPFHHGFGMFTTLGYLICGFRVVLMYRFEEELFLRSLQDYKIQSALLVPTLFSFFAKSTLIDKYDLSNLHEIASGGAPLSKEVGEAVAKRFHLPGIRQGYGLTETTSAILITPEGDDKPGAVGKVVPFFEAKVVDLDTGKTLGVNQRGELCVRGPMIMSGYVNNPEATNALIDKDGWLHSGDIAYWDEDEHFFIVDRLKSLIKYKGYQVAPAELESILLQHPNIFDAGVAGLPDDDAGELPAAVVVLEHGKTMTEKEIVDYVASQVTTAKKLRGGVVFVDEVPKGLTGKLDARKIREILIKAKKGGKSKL
SENP8 conf: human SENP8 inhibition, confirmed; shares compounds with SENP7 block; Recombinant SENP8, Z-RLRGG-aminoluciferin luminescence, 60 min; inhibition, % at 12.5 µM; 6,200 compounds, 40% hits; AID 488912;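 active means mean inhibition across replicates above about 50%, limit read from the data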
SENP6 conf: confirmation of human SENP6 protease inhibitors | shares compounds with SENP7 block | recombinant SENP6, Z-RLRGG-aminoluciferin luminescence | inhibition, % at 12.5 µM | 6,200 compounds, 58% hits | AID 488915
SENP7 confirm: human SENP7 inhibition, confirmed. shares compounds with SENP7 block. recombinant SENP7, Z-RLRGG-aminoluciferin luminescence, 40 min. inhibition, % at 12.5 µM. 6,200 compounds, 69% hits
Casp3 SENP sel: caspase-3 inhibition (SENP selectivity assay); shares compounds with SENP7 block; purified caspase-3, Z-DEVD-aminoluciferin luminescence, 60 min; inhibition, % at 12.5 µM; 6,200 compounds, 60% hits; AID 488918;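 active means mean inhibition above about 50%, limit read from the data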;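 further: plate controls were enzyme with DMSO for no effect and wells without caspase-3 for full effect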
SENP luc ctr: luminescence interference (SENP counter-screen) | shares compounds with SENP7 block | Pre-incubated SENP8/Z-RLRGG-aminoluciferin, luciferase luminescence interference | inhibition, % at 12.5 µM | 6,200 compounds, 39% hits;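 active means mean inhibition above about 50% when retested at one dose, limit read from the data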;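 further: plate controls were DMSO wells with completed reaction for no effect and substrate without enzyme for full effect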
* marks the source's active call; other numbers are inactive results; . = no result shown.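 How the source made its calls, unless noted: active means mean inhibition above about 50% in the one-dose retest (limit read from the data); inactive means the rest.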

SMILES	SENP7 block	SENP8 block-1	SENP8 block-2	SENP6 inh	HSP90 refold inh	HSP90 confirm	luciferase ctr	SENP8 conf	SENP6 conf	SENP7 confirm	Casp3 SENP sel	SENP luc ctr
COC(=O)C(CC(C)C)NC(=O)c1cccs1 (stereo not given)	2	23	-1	-6	4	.	.	.	.	.	.	.
CSCCOC(=O)COc1ccc(/C=N/NC(=O)c2nn(C)cc2Cl)cc1	-7	18	-7	-17	-1	.	.	.	.	.	.	.
COc1cc(NC(=O)OCc2ccccc2)c2ncccc2c1	.	-44	.	.	.	.	.	.	.	.	.	.
O=C(C(Br)=Cc1ccccc1)c1ccccc1	.	12	.	.	.	.	.	.	.	.	.	.
COc1cc(NC(=O)CNC(=O)Cn2cnc3sc(C)c(C)c3c2=O)cc(OC)c1OC	.	13	.	.	.	.	.	.	.	.	.	.
CN(C)S(=O)(=O)Oc1ccc(C(=O)Nc2cccc(C(F)(F)F)c2)cc1	10	15	1	-8	0	.	.	.	.	.	.	.
Nc1ccc(-c2nc3cc(N)ccc3s2)cc1	90*	-429	84*	75*	25*	47*	39*	93*	93*	100*	90*	90*
C=C(C)CNC(=S)Nc1cccc2cnccc12	-3	-11	-6	-5	0	.	.	.	.	.	.	.
COc1cccc(C(=O)Oc2ccc(/C=N/Nc3ccc(C(=O)O)cc3)cc2OC)c1	4	-121	31	52*	22*	48*	31*	57*	50	66*	13	34
O=C(Nc1ccc2c(c1)OCCO2)c1ccccc1	79*	5	61*	68*	24*	27*	17*	4	61*	90*	87*	68*
FC(F)(F)c1ccc(Cl)c(Nc2nnc(-c3ccncc3)s2)c1	.	-338	.	.	.	.	.	.	.	.	.	.
COc1ccc(NC(=O)c2ccco2)cc1NC(=O)c1ccccc1F	-7	6	-11	-14	-5	.	.	.	.	.	.	.
C/C(=N\OCc1cccc(C(=O)O)c1)c1ccc(Cl)cc1	101*	21	97*	97*	71*	86*	87*	99*	100*	103*	97*	98*
CCOc1cc(/C=N/Nc2ccc(C(=O)O)cc2)ccc1OC(=O)c1ccccc1C	3	-153	4	-8	12	.	.	.	.	.	.	.
O=C(Nc1cccc(C(=O)O)c1)Nc1ccc2c(c1)OCO2	100*	4	92*	96*	86*	96*	91*	97*	97*	101*	93*	96*
COc1ccc(C(=O)Nc2ccc3c(c2)OCCO3)cc1	-15	22	70*	73*	28*	46*	27*	81*	81*	97*	91*	83*
Cc1ccc2cc(NC(=O)c3ccccc3)ccc2n1	64*	3	53*	62*	18*	15	-3	8	43	81*	74*	63*
COc1ccc(N=Cc2[nH]c3ccccc3c2O)cc1	-6	-19	2	6	-1	.	.	.	.	.	.	.
CC(=O)Nc1nc(SCC(=O)Nc2nnc(C)s2)[nH]c(=O)c1NC(=O)c1cccs1	-5	0	-13	-23	0	.	.	.	.	.	.	.
CCOC(=O)c1sc2nc3c(cc2c1N)COC(C(C)C)C3 (stereo not given)	51*	-262	-3	20	25*	44*	41*	12	8	6	18	3
CCc1ccc(C(=O)Cn2ccsc2=N)cc1	81*	3	75*	79*	21*	11	-8	58*	54*	84*	66*	74*
CCC(=O)N1CCCC1(C)C(=O)Nc1ccc(OC(F)F)cc1 (stereo not given)	.	16	.	.	.	.	.	.	.	.	.	.
CCOC(=O)c1c(N)sc(C(=O)Nc2ccc3c(c2)OCO3)c1C	98*	1	92*	97*	41*	69*	59*	10	98*	103*	96*	96*
COCn1c(-c2ccc(OC)c(OC)c2)nc2ccccc21	14	-20	-3	4	-4	.	.	.	.	.	.	.
O=C(N/N=C/c1ccccc1)c1cccc2ccccc12	3	12	-1	-11	.	.	.	.	.	.	.	.
SMILES	SENP7 block	SENP8 block-1	SENP8 block-2	SENP6 inh	HSP90 refold inh	HSP90 confirm	luciferase ctr	SENP8 conf	SENP6 conf	SENP7 confirm	Casp3 SENP sel	SENP luc ctr
Cc1ccc(NC(=O)c2cc(C)n(-c3ccccc3)c2C)cc1	72*	16	67*	86*	75*	85*	83*	86*	85*	97*	73*	43
Oc1cccc(/C=N/N=C/c2cccc(O)c2O)c1O	94*	20	92*	96*	25*	71*	74*	94*	94*	100*	92*	27
CN(C)c1ccc(C2C3=C(CCCC3=O)OC3=C2C(=O)CCC3)cc1	16	26	7	5	-3	.	.	.	.	.	.	.
CCOc1ccc2nc(-c3ccccc3)[nH]c2c1	89*	-277	69*	88*	19*	21*	13*	85*	82*	94*	85*	84*
Cc1ccsc1/C=C/c1ccc2ccccc2n1	7	-22	27	48	9	.	.	.	.	.	.	.
O=C(CCCSc1nc2ccccc2s1)NCc1ccc2c(c1)OCO2	-4	12	-12	-1	-2	.	.	.	.	.	.	.
O=C(C1CCCN(S(=O)(=O)c2cccnc2)C1)N1CCN(c2ccccn2)CC1 (stereo not given)	-4	-19	7	5	2	.	.	.	.	.	.	.
CCCCOCCCNCc1cccn1CCN1CCOCC1	4	-8	5	-11	-2	.	.	.	.	.	.	.
CCOc1ccc(OCc2ccc(C(=O)O)o2)cc1	96*	8	94*	97*	90*	92*	60*	96*	99*	102*	80*	97*
CCCNC(=O)c1ccccc1NC(=O)CN(c1ccccc1)S(=O)(=O)N(C)C	5	-8	-1	-15	-2	.	.	.	.	.	.	.
COc1ccc(C(=O)/C=C/Nc2cccc(C)n2)cc1OC	25	-138	22	34	1	.	.	.	.	.	.	.
